Sampled rows, rich in hits. Any-hit rate of the full collection: about 9.9%.
IL1B secr inh = blocks inflammasome-driven IL-1 beta release. THP-1 LPS/ATP IL-1B secretion, AlphaLISA, 16 h; stronger effect = lower value. activity change, % at 57.5 µM. hit rate 4.7% among 360,000. AID 743279; in the data active = activity change below about -50%; inconclusive = mostly about -30% to -49%; note: % is set by controls: 0 for no effect and ±100 for the full control effect
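Secreted IL-1B measured by AlphaLISA bead assay after 16 h compound exposure of THP-1 cells; compounds (final up to 57.5 uM) added 1 h before LPS (250 ng/mL) and ATP (1.25 mM) stimulation; lower signal means less secretion.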
KB-V1 cytotox = kills drug-selected multidrug resistant KB-V1 cells; KB-V1 MDR cells viability, CellTiter-Glo, 72 h; Potency, µM (doses to about 46.1 µM), hits mostly cytotoxic; hit rate 3.4% among 400,000; AID 1347076; note: potency is the fitted concentration of half-maximal effect; % is set by controls: 0 for no effect and ±100 for the full control effect; nearly all actives have a fitted effect of over 60% in size
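KB-V1, DMEM (no phenol red) + 10% FBS; cpd pin-transferred, titration series; 72 h, 37 degrees C; CellTiter-Glo, luminescence. Data normalized, curve-fit.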
MCF10A rereplic = inducers of DNA re-replication in MCF 10A breast cells | MCF 10A DNA re-replication, Hoechst nuclear intensity, 48 h | Potency, µM (highest dose often 46.1 µM), without a hit: at the highest dose activity, positive = re-replication, most hits filed as activators | hit rate 2.9% among 350,000 | AID 624296; note: potency is the fitted concentration of half-maximal effect; % of control where 0% means no effect; nearly all actives have a fitted effect of over 50% in size
SW480 rereplic = DNA re-replication induction in SW480 cells. Potency, µM (top dose mostly 46.1 µM), inactives show at the top dose re-replication activation, most hits filed as activators. hit rate 1.8% among 340,000. AID 624297. SW480 DNA re-replication, Hoechst DNA content imaging, 48 h; note: potency is the fitted concentration of half-maximal effect; % of control where 0% means no effect; nearly all actives have a fitted effect of over 55% in size
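Readout is total intensity of Hoechst-stained nuclei, excited at 405 nm and collected at 500-530 nm. Compound treatment lasted 48 hr at 37 C in 5% CO2 before staining.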
KB-3-1 tox = KB-3-1 parental cell cytotoxicity; hit rate 1.4% among 400,000; Potency, µM (titrated, usually from 46.1 µM), most hits filed as cytotoxic; KB-3-1 viability, CellTiter-Glo ATP luminescence, 72 h; note: potency is the fitted concentration of half-maximal effect; % is set by controls: 0 for no effect and ±100 for the full control effect; nearly all actives have a fitted effect of over 60% in size
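KB-3-1 cells, DMEM (no phenol red) + 10% FBS; compound by pin transfer, 72 h, 37 °C. Readout: CellTiter-Glo luminescence after 10 min. Data normalized, curve-fitted.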
The depositor's hits bear a star; i = inactive; ? = inconclusive; . = not tested or not shown. Unless noted, calls come from the whole dose curve; as a rule, active = well fitted curve in the direction sought with a large enough effect; inconclusive = small, poorly fitted or top-dose-only effect, or another doubt; inactive = no such curve, though single readings can be large; an effect the other way counts as inactive or inconclusive.

SMILES | IL1B secr inh | KB-V1 cytotox | MCF10A rereplic | SW480 rereplic | KB-3-1 tox
Cc1ccc(S(=O)(=O)N2CCOCC2)cc1C(=O)OCC(=O)N1CCCCC1 | -1.1 | 18.4µM* | 13.2% | -3.9% | i
COc1cccc(-c2nnc(NC(=O)c3ccc(S(=O)(=O)N4CCOCC4)cc3)o2)c1 | 30.7 | ? | 17.6% | ? | 5.8µM*
Cn1c(=O)c(=O)n(C)c2cc(N3CCOCC3)c(NS(=O)(=O)c3ccc(Br)cc3)cc21 | -69.4* | ? | -1.1% | 0.4% | i
CC1CCN(S(=O)(=O)c2ccc(C(=O)Nc3nnc(-c4ccncc4)o3)cc2)CC1 | 36.6 | ? | ? | 16.4µM* | ?
COc1cc(/C=C/C(=O)c2c(O)cc(C)oc2=O)cc(OC)c1O | -55.2* | ? | 2.1% | -1.1% | ?
Nc1nnc(CC(=O)N/N=C/c2ccc(-c3ccc(F)cc3)o2)s1 | -51.0* | i | -0.6% | -4.8% | i
O=c1oc2cc(Oc3ccc(C(F)(F)F)cc3[N+](=O)[O-])ccc2c2c1CCC2 | -23.2 | 20.6µM* | ? | -0.1% | i
CCC1=Nc2cc(C(=O)NC3CCC(C)CC3)ccc2Sc2ccc(C)cc21 (stereo unspecified) | . | 4.11µM* | . | . | 4.61µM*
COc1ccc(CCNc2nc3c(c(=O)n(C)c(=O)n3C)n2Cc2ccc(F)cc2)cc1OC | . | 2.06µM* | . | . | 18.4µM*
CCOC(=O)c1ccc(NC2=CC(c3ccc(F)cc3)N(c3ccc(C(=O)OCC)cc3)C2=O)cc1 (stereo unspecified) | . | i | . | . | i
CCCCN(C(=O)c1cccc(S(=O)(=O)N2CCN(C)CC2)c1)c1c(N)n(CCC)c(=O)[nH]c1=O | 1.9 | i | -0.7% | 0.2% | i
CC(=O)NS(=O)(=O)c1ccc(NC(=O)COc2ccc(C(=O)c3ccccc3)cc2)cc1 | 15.6 | i | -1.2% | -1.1% | i
COc1ccccc1NC(=O)c1ccc(NC(=O)CSc2ncn[nH]2)cc1 | 0.0 | i | 9.8% | -5.0% | i
CN1CCN(C(=O)c2ccccc2N(Cc2ccccc2)S(=O)(=O)c2ccccc2)CC1 | ? | i | 13.1% | 9.9% | i
CCS(=O)(=O)N1Cc2ccccc2CC1C(=O)NCC12CC3CC(CC(C3)C1)C2 (stereo unspecified) | 1.0 | 23.1µM* | 4.7% | 14.9% | i
CCC1CCCCN1C(=O)c1ccc(OC2CCN(C(=O)CCOC)CC2)cc1 (stereo unspecified) | 19.2 | i | ? | 8.1% | i
CC(C)N1CCc2c(sc(NC(=O)Cc3ccccc3)c2C(N)=O)C1 | ? | i | -3.4% | -3.9% | i
COc1ccc(-c2cc(C(F)F)n3ncc(C(=O)N4CCc5ccccc54)c3n2)cc1 | 46.3 | ? | 4.61µM* | 7.31µM* | i
CN(CC(=O)Nc1ccc(Cl)cc1)CC(=O)Nc1sc2c(c1C(N)=O)CCC2 | ? | i | . | . | i
Cc1cc(NC(=O)CC(C)(C)C)nc2c1c(=O)oc1ccccc12 | 38.6 | i | 24.1% | ? | i
CCOC(=O)N1CCN(C(=O)C[C@@H]2C[C@@]3(C(=O)OC)CCCCC=C3N(CCc3ccc(OC)c(OC)c3)C2=O)CC1 | -8.8 | ? | . | . | i
Cc1cc(OCCN2CCC(Cc3ccccc3)CC2)ccc1[N+](=O)[O-] | -74.2* | i | 7.1% | ? | i
Cc1nc(-c2ccccc2)cc(=O)[nH]1 | 14.2 | i | 8.3% | 1.5% | i
CC(C)Oc1ccccc1C1NC(=O)CCC1[N+](=O)[O-] (stereo unspecified) | 24.8 | i | -5.0% | -6.7% | i
CCc1nnc(NC(=O)CSc2nc(-c3ccccc3)cc(-c3ccc(F)cc3)c2C#N)s1 | -9.6 | ? | 4.11µM* | 10.3µM* | ?
SMILES | IL1B secr inh | KB-V1 cytotox | MCF10A rereplic | SW480 rereplic | KB-3-1 tox
CC1(C)C=Cc2c(ccc3c2OC[C@H](c2ccc(O)cc2O)C3)O1 | 34.1 | i | ? | -62.7% | i
CC(=O)Nc1ccc(S(=O)(=O)N2CCCC2)cc1 | -5.3 | i | -1.2% | -9.5% | i
Cc1ccc2c(c1)cc(CN(Cc1ccc3c(c1)OCO3)C(=O)c1ccccc1)c1nnnn12 | -26.4 | i | 3.8% | 2.1% | i
CN(Cc1ncc[nH]1)Cc1cn(-c2ccccc2)nc1-c1ccc2c(c1)OCO2 | ? | i | 15.2% | 1.5% | i
c1ccc(-c2ccccc2OCCCCN2CCCCCC2)cc1 | -22.3 | i | 18.1% | ? | i
COc1ccc(NC(=O)CCNC(=O)Cn2cnc3sc4c(c3c2=O)CCCC4)c(OC)c1 | -17.1 | i | -3.4% | -1.3% | i
Cc1ccc(-n2nc(C)c3c(-c4cccs4)c(C#N)c(N)nc32)cc1 | 24.9 | ? | 8.2µM* | ? | i
Cc1c(CCOC(=O)C23CC4(C)CC(C)(CC(C)(C4)C2)C3)sc[n+]1CC(=O)c1ccccc1 | -192.3* | ? | ? | -20.7% | ?
O=C(O)C(c1ccccc1)C1(O)CC2CCC1C2 (stereo unspecified) | 29.5 | i | -3.4% | -2.9% | i
COc1cc(/C=C(/C(=O)c2cccs2)c2nc3ccccc3[nH]2)cc(OC)c1O | -97.5* | 20.6µM* | 16.4µM* | 23.1µM* | 3.66µM*
COc1ccc(CN2C(=O)CSC2c2ccccn2)cc1 (stereo unspecified) | 10.2 | i | 1.5% | -7.1% | i
COC(=O)C1=NN(c2ccccc2)C2(S1)SC(C(C)=O)=C(C)N2c1ccccc1 (stereo unspecified) | -4.7 | i | 3.9% | -22.7% | i
CCOC(=O)c1c(C)[nH]c(C(=O)C(C)Cl)c1C (stereo unspecified) | -100.5* | i | ? | 1.9% | ?
Nc1ccc(S(=O)(=O)N2CCC(Cc3ccccc3)CC2)cc1 | 0.8 | i | 12.4% | 4.1% | i
CC(C)(C)c1sc(N)nc1-c1ccccc1 | -102.0* | i | 14.2% | -25.8% | i
O=C(c1ccc(N2CCCC2)c([N+](=O)[O-])c1)N1CCN(c2ccccn2)CC1 | ? | ? | 8.7% | -2.9% | i
O=C(CSc1nnc(CNC(=O)c2ccco2)o1)Nc1ccccc1F | 9.2 | ? | -1.5% | -1.8% | i
Cc1ccccc1NC(=O)Nc1nc(C(N)C2CCCCC2)cs1 (stereo unspecified) | -54.4* | i | . | . | i
O=c1cc(CSc2nc(NCc3ccccc3)c3ccccc3n2)nc2ccc(Cl)cn12 | 10.6 | 2.31µM* | 1.1% | -0.6% | i
COc1ccc(CNc2ncnc3cc(Cl)ccc23)cc1OC | 0.0 | 20.6µM* | 17.6% | -5.2% | ?
CCOC(=O)c1ccccc1NC(=O)CN1C(=O)CC(c2ccco2)Sc2ccccc21 (stereo unspecified) | . | ? | . | . | i
COc1ccc(NC(=O)CSc2n[nH]c(C(C)C)n2)c([N+](=O)[O-])c1 | -66.9* | ? | 1.0% | 2.0% | i
CO[C@H](C(=O)[C@@H](O)[C@@H](C)O)C1Cc2cc3cc(O[C@H]4C[C@@H](O[C@H]5C[C@@H](O)[C@H](O)[C@@H](C)O5)[C@@H](O)[C@@H](C)O4)c(C)c(O)c3c(O)c2C(=O)[C@H]1O[C@H]1C[C@@H](O[C@H]2C[C@@H](O[C@H]3C[C@](C)(O)[C@H](O)[C@@H](C)O3)[C@H](O)[C@@H](C)O2)[C@H](O)[C@@H](C)O1 (stereo partly specified) | . | . | -7.0% | ? | .

High-throughput results deposited in PubChem BioAssay by National Center for Advancing Translational Sciences (NCATS).
